B1: PhoQ; a variant is named by its letters at X, in order, P23837 (parent)
chain: MKKLLRLFFPLSLRVRFLLATAAVVLVLSLAYGMVALIGYSVSFDKTTFRLLRGESNLFYTLAKWENNKLHVELPENIDKQSPTMTLIYDENGQLLWAQRDVPWLMKMIQPDWLKSNGFHEIEADVNDTSLLLSGDHSIQQQLQEVREDDDDAEMTHSVAVNVYPATSRMPKLTIVVVDTIPVELKSSYMVWSWFIYVLSANLLLVIPLLWVAAWWSLRPIEALAKEVRELEEHNRELLNPATTRELTSLVRNLNRLLKSERERYDKYRTTLTDLTHSLKTPLXXLQXXLRSLRSEKMSVSDAEPVMLEQISRISQQIGYYLHRASMRGGTLLSRELHPVAPLLDNLTSALNKVYQRKGVNISLDISPEISFVGEQNDFVEVMGNVLDNACKYCLEFVEISARQTDEHLYIVVEDDGPGIPLSKREVIFDRGQRVDTLRPGQGVGLAVAREITEQYEGKIVAGESMLGGARMEVIFGRQHSAPKDE

Over roughly 140,000 sequences, “enrichment ratio after two sorts for PhoP signalling” has its median near 0; the highest 2% begin near 11. For the sample, the highest values were picked, then their nearest neighbours and some sequences at random.

Results on 155 variants are retold here after a collection of fitness landscapes (doi:10.1126/science.1257360).

The variants in the experiment derive from B1. Kind of experiment: enrichment ratio after two sorts for PhoP signalling (ratio (wild type AVST 3.29)); higher = more functional. The following applies: with PhoP (E. coli).
In the case of REDA, the enrichment ratio was ≤ 0.25.

Take PAGC: the enrichment ratio is ≤ 0.25. YDLP: the enrichment ratio was ≤ 0.25. For IRNP, the enrichment ratio is ≤ 0.25. Then DPYV, with 2.59; and EAKL, with ≤ 0.25; and VTTM, with 16.4. Then YEMM, with 16.1; and YSMM, with 14.3. With YERM, the enrichment ratio is ≤ 0.25. For the variant SCMM, the enrichment ratio worked out at 14.4.

For VTTS, the enrichment ratio was ≤ 0.25. On to NRMM, for which the enrichment ratio is ≤ 0.25. For KCMM, the enrichment ratio is ≤ 0.25.

With YEGM, the enrichment ratio is ≤ 0.25. For the variant VTGM, the enrichment ratio was ≤ 0.25. Consider YSWM, for which the enrichment ratio was ≤ 0.25. The same measure for SLMM: 5.51. As to RADI, the enrichment ratio was ≤ 0.25.

On to MQSS, for which the enrichment ratio is ≤ 0.25. In the case of NLSW, the enrichment ratio was ≤ 0.25. Then FRTV, with ≤ 0.25.

Turning to NQTP, the enrichment ratio is ≤ 0.25. Regarding GFHH, the enrichment ratio is ≤ 0.25. Take SQRD: the enrichment ratio was ≤ 0.25.

In the case of VHHE, the enrichment ratio is ≤ 0.25. Consider YEMS, for which the enrichment ratio came out at 14.7. Then GTMM, with 5.34. Consider VTMM, for which the enrichment ratio was found to be 12.1. As for GQMM, the enrichment ratio came to 11.4. Turning to GYMM, the enrichment ratio stood at 0.253. As to VYMM, the enrichment ratio was ≤ 0.25. VCMM: the enrichment ratio was found to be 2.29. For the variant VTPM, the enrichment ratio was ≤ 0.25. For the variant YEMW, the enrichment ratio was ≤ 0.25. For the variant TYMM, the enrichment ratio was 2.16. Take YEMV: the enrichment ratio came to 2.64. Turning to TCMM, the enrichment ratio was 11.8. The same measure for ILAT: 0.361. Consider HVDN, for which the enrichment ratio was ≤ 0.25. With TLEY, the enrichment ratio was ≤ 0.25.

On to KMTV, for which the enrichment ratio was ≤ 0.25. Then FPHD, with ≤ 0.25; and WHGQ, with ≤ 0.25; and TSMM, with 21.5.

With KSMM, the enrichment ratio was ≤ 0.25. Take MDMM: the enrichment ratio is ≤ 0.25. Then MCMM, with 11.9; and QTMM, with ≤ 0.25; and FFMM, with ≤ 0.25. Then FCMM, with 8.52; and SKMM, with 24.1; and NSMM, with 1.7. As for SKMG, the enrichment ratio worked out at 3.1. In the case of QGMM, the enrichment ratio was 31.6. In the case of QLQK, the enrichment ratio is ≤ 0.25. As for TKIP, the enrichment ratio is ≤ 0.25. For ELAY, the enrichment ratio is ≤ 0.25. As for NETK, the enrichment ratio is ≤ 0.25. Then MVNN, with ≤ 0.25; and RGIV, with ≤ 0.25. On to SFSE, for which the enrichment ratio is ≤ 0.25. With ETYT, the enrichment ratio is ≤ 0.25. As to MTEV, the enrichment ratio was ≤ 0.25. Then VHMG, with ≤ 0.25; and NNRM, with ≤ 0.25; and LSWM, with 2.98. For LNMM, the enrichment ratio amounted to 1.77. For FGGM, the enrichment ratio is ≤ 0.25.

Take LSMM: the enrichment ratio came to 12.4. The same measure for FGMM: 18.1; for FGWM: ≤ 0.25; for LWMM: ≤ 0.25. Then NNMM, with 17.4; and DRPI, with ≤ 0.25; and ETGL, with ≤ 0.25.

Regarding YNMN, the enrichment ratio is ≤ 0.25. ICFY: the enrichment ratio is ≤ 0.25.

Turning to DNHD, the enrichment ratio is ≤ 0.25. As to PFKT, the enrichment ratio was ≤ 0.25. As for QPNP, the enrichment ratio was ≤ 0.25.

PFSV: the enrichment ratio is ≤ 0.25. As for NIRV, the enrichment ratio is ≤ 0.25.

In the case of ALQP, the enrichment ratio was ≤ 0.25. Then ALCQ, with 13.8. ALCI: the enrichment ratio stood at 9.33. For the variant ALCE, the enrichment ratio stood at 16.1. Then LLCQ, with ≤ 0.25; and ALVE, with ≤ 0.25; and FDQC, with ≤ 0.25. Then HRRK, with ≤ 0.25; and GSPQ, with ≤ 0.25; and QQFA, with ≤ 0.25.

For the variant QEFG, the enrichment ratio is 30.8. For the variant QKFG, the enrichment ratio was ≤ 0.25. WQFG: the enrichment ratio was ≤ 0.25. For the variant QQFG, the enrichment ratio was determined as 20.2.

For QRFG, the enrichment ratio is ≤ 0.25. Regarding YSKV, the enrichment ratio was ≤ 0.25. With PITH, the enrichment ratio is ≤ 0.25.

Turning to YICL, the enrichment ratio amounted to 3.21. For the variant AEFT, the enrichment ratio came to 6.27. Then AELT, with 6.58; and AAAL, with 4.97; and AEAV, with 15.8.

AEAL: the enrichment ratio amounted to 18.2.

For AENT, the enrichment ratio is 10.7. Then AEVT, with 15.3; and AEEV, with 2.19; and AEAT, with 47.1.

On to AEYV, for which the enrichment ratio was ≤ 0.25. With AEYT, the enrichment ratio was 2.16. Consider ADAL, for which the enrichment ratio was ≤ 0.25. Take FMVL: the enrichment ratio was ≤ 0.25. SFSW: the enrichment ratio is ≤ 0.25. Consider TSQR, for which the enrichment ratio is ≤ 0.25. In the case of MHEF, the enrichment ratio was ≤ 0.25. As for INEK, the enrichment ratio was ≤ 0.25. Then HTRD, with ≤ 0.25; and IMKH, with ≤ 0.25; and GQND, with ≤ 0.25. As to FWMY, the enrichment ratio was ≤ 0.25.

For RETL, the enrichment ratio is ≤ 0.25. In the case of VEGG, the enrichment ratio was ≤ 0.25.

With ECSV, the enrichment ratio is ≤ 0.25. Consider IAKM, for which the enrichment ratio was ≤ 0.25. Then AQST, with 5.3; and AEQY, with 17.1.

Turning to AEAG, the enrichment ratio came out at 7.71. Take AEAM: the enrichment ratio turned out to be 5.95. Then ADIY, with ≤ 0.25; and AEST, with 18.4. For AEIY, the enrichment ratio was found to be 14.8. Consider AQQY, for which the enrichment ratio is ≤ 0.25.

ARST: the enrichment ratio was ≤ 0.25. Then AEAS, with 21.3.

Consider ANIY, for which the enrichment ratio turned out to be 0.312. Consider AEQP, for which the enrichment ratio is ≤ 0.25. MKWE: the enrichment ratio was ≤ 0.25. As for PDNP, the enrichment ratio is ≤ 0.25. Then PQPV, with ≤ 0.25; and INLG, with 2.36. With DREC, the enrichment ratio was ≤ 0.25. For VNMC, the enrichment ratio was determined as 1.44. Take AERY: the enrichment ratio was ≤ 0.25. Consider AEYI, for which the enrichment ratio turned out to be 3.12.

Take AEWT: the enrichment ratio stood at 22.1.

Take AIWT: the enrichment ratio is ≤ 0.25.

With AEAI, the enrichment ratio turned out to be 14.2. Take AEAW: the enrichment ratio is ≤ 0.25. As for AEIN, the enrichment ratio turned out to be 1.09. AEKA: the enrichment ratio was ≤ 0.25.

With AEDY, the enrichment ratio is ≤ 0.25. Then AEAN, with 28.2; and AEAY, with 39.2.
